The term inhibition denotes the change of the read-out against control, counted positive when it falls.

Experiment [1] addresses Sphingosine kinase 1 (Homo sapiens) (UniProt Q9NYA1). The following applies: at 1 µM.
Experiment [2] has as its target T1, Sphingosine kinase 2 (Homo sapiens) (UniProt Q9NRA0).
T1 sequence (whole entry): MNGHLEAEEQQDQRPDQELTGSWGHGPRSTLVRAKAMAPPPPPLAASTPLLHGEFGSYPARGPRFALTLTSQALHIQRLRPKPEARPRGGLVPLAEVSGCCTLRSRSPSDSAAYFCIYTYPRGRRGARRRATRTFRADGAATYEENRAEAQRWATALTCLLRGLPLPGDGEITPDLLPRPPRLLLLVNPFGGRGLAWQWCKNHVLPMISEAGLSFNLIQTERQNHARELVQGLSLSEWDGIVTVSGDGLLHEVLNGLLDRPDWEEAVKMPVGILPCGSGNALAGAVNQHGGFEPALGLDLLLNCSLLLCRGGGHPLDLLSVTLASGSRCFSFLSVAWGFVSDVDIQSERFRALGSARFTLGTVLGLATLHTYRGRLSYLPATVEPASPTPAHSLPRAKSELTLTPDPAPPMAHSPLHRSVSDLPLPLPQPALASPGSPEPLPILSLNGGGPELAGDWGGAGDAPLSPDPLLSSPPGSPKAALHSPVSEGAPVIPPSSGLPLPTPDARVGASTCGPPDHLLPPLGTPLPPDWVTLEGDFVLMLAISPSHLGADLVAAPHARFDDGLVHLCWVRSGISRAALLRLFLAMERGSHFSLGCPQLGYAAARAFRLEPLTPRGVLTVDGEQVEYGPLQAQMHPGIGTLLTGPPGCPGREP
Conditions: at 0.1 µM.

The target of experiment [3] is T1, Sphingosine kinase 2 (Homo sapiens). The following applies: at 1 µM.
Experiment [4] has as its target Casein kinase II subunit alpha (Homo sapiens) (UniProt P68400). The following applies: at 0.1 µM.
Experiment [5] shares this target. The following applies: at 1 µM.
Experiment [6] concerns the target T2, Inhibitor of nuclear factor kappa-B kinase subunit alpha (Homo sapiens) (UniProt O15111).
T2 sequence (whole entry): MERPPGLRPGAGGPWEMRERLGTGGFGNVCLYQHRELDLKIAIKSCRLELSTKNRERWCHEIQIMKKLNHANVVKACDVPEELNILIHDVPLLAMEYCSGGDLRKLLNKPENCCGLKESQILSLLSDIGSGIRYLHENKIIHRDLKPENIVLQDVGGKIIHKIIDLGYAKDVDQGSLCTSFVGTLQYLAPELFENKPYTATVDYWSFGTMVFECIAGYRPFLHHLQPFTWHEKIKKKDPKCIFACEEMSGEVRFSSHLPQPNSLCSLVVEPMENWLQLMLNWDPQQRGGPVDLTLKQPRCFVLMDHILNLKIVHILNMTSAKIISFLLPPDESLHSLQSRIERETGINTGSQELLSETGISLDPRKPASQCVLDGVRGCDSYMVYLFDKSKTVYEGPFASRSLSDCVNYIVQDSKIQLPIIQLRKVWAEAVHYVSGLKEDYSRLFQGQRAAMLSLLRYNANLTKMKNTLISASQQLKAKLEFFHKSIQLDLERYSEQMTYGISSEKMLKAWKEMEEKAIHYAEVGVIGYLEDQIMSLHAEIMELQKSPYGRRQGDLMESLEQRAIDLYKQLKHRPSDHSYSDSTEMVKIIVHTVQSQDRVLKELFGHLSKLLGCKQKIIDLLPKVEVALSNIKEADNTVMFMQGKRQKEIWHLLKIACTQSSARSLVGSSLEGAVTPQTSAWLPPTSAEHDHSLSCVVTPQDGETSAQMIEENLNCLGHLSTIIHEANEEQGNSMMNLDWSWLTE
Conditions: at 0.1 µM.

Experiment [7] has as its target T2, Inhibitor of nuclear factor kappa-B kinase subunit alpha (Homo sapiens). Conditions: at 1 µM.
Experiment [8] addresses T3, Inhibitor of nuclear factor kappa-B kinase subunit beta (Homo sapiens) (UniProt O14920).
T3 sequence (whole entry): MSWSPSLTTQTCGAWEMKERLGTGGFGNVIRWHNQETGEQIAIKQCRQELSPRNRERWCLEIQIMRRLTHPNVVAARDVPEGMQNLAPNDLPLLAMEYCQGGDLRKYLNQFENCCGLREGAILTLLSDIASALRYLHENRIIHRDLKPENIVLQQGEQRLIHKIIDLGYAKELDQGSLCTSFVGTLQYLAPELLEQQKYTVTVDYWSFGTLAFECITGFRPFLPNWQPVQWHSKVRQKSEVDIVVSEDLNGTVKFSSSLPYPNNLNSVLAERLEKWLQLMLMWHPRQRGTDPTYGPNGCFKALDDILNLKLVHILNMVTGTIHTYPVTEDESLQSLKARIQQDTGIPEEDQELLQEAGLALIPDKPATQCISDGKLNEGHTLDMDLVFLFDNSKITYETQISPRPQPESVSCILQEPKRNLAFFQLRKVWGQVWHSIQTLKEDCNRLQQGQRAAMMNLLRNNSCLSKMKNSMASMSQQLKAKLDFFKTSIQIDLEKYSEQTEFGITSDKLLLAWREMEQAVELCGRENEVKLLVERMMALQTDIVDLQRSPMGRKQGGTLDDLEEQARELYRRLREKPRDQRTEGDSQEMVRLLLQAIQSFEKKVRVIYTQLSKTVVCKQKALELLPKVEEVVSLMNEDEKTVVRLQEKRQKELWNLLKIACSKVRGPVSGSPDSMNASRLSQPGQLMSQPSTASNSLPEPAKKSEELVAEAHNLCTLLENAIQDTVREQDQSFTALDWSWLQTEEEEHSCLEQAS
Conditions: at 0.1 µM.

The target of experiment [9] is T3, Inhibitor of nuclear factor kappa-B kinase subunit beta (Homo sapiens). The following applies: at 1 µM.
Experiment [10] deals with T4, Inhibitor of nuclear factor kappa-B kinase subunit epsilon (Homo sapiens) (UniProt Q14164).
T4 sequence (whole entry): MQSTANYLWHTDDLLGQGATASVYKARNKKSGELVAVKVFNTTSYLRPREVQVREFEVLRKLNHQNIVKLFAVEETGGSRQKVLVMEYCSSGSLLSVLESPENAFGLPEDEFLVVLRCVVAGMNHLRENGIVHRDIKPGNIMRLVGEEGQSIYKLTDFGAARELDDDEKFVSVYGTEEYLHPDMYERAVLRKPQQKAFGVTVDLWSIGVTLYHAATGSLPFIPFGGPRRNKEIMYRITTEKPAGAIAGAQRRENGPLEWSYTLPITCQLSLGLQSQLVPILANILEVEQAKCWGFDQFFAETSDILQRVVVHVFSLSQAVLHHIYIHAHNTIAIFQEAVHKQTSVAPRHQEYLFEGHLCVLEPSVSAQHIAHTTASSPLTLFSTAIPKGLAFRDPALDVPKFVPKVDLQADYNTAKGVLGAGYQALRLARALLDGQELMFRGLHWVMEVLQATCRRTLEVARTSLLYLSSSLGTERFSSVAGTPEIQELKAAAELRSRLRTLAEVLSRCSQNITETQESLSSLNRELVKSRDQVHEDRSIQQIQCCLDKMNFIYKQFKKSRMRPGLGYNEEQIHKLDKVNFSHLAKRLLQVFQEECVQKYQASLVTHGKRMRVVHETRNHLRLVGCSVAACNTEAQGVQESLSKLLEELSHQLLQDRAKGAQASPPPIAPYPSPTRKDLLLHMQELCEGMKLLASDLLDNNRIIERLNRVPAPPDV
Conditions: at 0.1 µM.

In experiment [11] the target is T4, Inhibitor of nuclear factor kappa-B kinase subunit epsilon (Homo sapiens). The following applies: at 1 µM.
Experiment [12] has as its target T5, Serine/threonine-protein kinase Nek1 (Homo sapiens) (UniProt Q96PY6).
T5 sequence (whole entry): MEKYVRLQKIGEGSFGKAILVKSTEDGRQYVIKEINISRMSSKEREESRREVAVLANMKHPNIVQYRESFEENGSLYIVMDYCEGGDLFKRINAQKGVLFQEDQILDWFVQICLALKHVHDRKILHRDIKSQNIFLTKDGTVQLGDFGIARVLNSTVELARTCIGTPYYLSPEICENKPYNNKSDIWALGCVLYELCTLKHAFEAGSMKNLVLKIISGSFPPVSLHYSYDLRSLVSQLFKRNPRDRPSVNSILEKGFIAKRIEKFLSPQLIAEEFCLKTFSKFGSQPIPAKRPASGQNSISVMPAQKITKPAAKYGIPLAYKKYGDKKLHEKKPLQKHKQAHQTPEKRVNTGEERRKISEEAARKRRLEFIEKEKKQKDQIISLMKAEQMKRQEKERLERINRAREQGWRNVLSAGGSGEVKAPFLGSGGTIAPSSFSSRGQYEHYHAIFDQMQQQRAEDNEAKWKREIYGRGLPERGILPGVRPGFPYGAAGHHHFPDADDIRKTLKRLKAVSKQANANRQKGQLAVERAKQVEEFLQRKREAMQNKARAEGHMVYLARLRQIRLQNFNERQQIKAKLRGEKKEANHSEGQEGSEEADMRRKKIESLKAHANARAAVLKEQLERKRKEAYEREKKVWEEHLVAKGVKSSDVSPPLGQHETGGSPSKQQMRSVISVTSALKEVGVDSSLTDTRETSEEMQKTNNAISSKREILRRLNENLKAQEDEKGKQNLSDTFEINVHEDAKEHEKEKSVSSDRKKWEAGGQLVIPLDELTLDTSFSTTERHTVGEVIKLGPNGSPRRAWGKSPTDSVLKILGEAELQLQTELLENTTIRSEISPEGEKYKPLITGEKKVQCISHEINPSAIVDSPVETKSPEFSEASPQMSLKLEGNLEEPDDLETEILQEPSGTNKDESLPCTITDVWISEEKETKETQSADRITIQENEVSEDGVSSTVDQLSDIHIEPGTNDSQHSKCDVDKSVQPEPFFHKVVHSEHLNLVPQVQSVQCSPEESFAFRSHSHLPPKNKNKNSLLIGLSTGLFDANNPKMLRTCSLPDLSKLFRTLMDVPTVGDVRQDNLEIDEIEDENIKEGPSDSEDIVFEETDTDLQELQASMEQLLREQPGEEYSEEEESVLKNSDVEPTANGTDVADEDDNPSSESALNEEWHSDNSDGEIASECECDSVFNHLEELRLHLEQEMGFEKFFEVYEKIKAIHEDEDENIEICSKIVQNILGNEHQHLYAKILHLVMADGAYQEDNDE
Conditions: at 0.1 µM.

Experiment [13] concerns the target T5, Serine/threonine-protein kinase Nek1 (Homo sapiens). Conditions: at 1 µM.
For experiment [14], the target named is T6, Serine/threonine-protein kinase Nek2 (Homo sapiens) (UniProt P51955).
T6 sequence (whole entry): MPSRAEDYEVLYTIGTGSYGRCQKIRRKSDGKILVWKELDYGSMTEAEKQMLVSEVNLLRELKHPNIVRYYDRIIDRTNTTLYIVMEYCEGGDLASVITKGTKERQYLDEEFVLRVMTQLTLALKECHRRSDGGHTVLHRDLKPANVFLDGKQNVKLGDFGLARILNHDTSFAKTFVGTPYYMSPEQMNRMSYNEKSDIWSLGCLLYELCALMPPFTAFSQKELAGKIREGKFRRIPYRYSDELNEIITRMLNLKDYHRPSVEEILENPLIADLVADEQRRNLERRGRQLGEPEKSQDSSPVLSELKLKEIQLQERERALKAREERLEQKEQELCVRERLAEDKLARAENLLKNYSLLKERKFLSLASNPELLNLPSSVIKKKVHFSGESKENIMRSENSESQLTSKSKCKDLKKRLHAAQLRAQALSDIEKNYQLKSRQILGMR
The following applies: at 0.1 µM.

The target in experiment [15] is T6, Serine/threonine-protein kinase Nek2 (Homo sapiens). Conditions: at 1 µM.
The target of experiment [16] is Serine/threonine-protein kinase Nek6 (Homo sapiens) (UniProt Q9HC98). Conditions: at 0.1 µM.
Sequence of Serine/threonine-protein kinase Nek6 (Homo sapiens) (Q9HC98 whole entry): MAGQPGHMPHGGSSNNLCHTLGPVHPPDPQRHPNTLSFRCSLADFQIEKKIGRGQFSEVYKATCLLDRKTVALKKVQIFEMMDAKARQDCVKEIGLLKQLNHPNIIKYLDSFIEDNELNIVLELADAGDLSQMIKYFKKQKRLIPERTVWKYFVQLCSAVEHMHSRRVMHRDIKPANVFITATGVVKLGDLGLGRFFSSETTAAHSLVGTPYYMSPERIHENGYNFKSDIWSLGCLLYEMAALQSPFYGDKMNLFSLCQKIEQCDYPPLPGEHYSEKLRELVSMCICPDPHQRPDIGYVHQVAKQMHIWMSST
The target is the same in experiment [17]. The following applies: at 1 µM.
The target of experiment [18] is Serine/threonine-protein kinase Nek7 (Homo sapiens) (UniProt Q8TDX7). The following applies: at 0.1 µM.
Sequence of Serine/threonine-protein kinase Nek7 (Homo sapiens) (Q8TDX7 whole entry, looked up): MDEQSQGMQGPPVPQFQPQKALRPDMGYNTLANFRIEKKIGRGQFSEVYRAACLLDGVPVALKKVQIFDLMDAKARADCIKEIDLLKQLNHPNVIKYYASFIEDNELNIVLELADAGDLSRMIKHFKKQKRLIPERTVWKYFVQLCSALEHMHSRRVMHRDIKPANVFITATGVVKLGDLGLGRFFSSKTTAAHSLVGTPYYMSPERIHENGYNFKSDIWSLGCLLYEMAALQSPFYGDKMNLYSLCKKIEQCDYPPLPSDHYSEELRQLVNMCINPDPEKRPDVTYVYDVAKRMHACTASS
Experiment [19] shares this target. Conditions: at 1 µM.
Experiment [20] concerns the target T7, Serine/threonine-protein kinase Nek9 (Homo sapiens) (UniProt Q8TD19).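 Further: reported value is the mean percent inhibition of NEK9.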
T7 sequence (whole entry): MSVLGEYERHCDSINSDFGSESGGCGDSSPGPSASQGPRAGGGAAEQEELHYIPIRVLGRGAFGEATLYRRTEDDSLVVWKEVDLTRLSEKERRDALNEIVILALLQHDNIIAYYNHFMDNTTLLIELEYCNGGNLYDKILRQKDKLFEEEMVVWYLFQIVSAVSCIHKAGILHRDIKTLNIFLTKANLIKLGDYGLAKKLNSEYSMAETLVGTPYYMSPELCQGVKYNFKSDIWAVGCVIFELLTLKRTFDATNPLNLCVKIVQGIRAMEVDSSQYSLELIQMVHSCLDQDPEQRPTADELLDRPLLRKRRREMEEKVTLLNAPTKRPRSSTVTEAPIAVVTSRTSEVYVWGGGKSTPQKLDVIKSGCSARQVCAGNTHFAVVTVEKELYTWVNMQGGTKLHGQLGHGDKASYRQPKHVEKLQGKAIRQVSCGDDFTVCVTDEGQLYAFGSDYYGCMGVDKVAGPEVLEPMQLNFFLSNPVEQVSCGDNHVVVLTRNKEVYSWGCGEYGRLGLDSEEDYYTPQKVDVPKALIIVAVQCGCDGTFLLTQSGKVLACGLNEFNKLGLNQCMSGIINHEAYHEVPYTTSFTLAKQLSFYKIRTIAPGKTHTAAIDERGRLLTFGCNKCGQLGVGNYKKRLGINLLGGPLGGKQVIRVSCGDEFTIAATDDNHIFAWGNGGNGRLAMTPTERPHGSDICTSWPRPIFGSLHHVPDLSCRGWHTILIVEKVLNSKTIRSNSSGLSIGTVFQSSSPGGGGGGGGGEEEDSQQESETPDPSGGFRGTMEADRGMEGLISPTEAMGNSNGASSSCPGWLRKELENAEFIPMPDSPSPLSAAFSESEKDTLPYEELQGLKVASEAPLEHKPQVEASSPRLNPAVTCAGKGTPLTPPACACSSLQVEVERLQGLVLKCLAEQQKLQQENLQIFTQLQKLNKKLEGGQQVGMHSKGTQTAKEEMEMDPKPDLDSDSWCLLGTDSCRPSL
The following applies: at 0.1 µM.

Sequence of Casein kinase II subunit alpha (Homo sapiens) (P68400 whole entry, looked up): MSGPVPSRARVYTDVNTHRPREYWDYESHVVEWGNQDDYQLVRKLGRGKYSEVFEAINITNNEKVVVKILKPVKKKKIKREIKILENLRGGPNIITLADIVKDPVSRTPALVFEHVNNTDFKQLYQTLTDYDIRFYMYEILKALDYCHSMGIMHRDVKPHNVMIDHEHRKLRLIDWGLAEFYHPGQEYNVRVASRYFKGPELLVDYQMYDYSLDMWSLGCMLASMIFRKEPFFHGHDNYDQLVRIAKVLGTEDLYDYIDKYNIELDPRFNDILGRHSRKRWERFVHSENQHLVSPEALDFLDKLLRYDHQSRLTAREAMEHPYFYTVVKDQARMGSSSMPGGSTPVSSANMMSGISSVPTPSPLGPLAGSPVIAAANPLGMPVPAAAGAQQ
Sequence of Sphingosine kinase 1 (Homo sapiens) (Q9NYA1 whole entry): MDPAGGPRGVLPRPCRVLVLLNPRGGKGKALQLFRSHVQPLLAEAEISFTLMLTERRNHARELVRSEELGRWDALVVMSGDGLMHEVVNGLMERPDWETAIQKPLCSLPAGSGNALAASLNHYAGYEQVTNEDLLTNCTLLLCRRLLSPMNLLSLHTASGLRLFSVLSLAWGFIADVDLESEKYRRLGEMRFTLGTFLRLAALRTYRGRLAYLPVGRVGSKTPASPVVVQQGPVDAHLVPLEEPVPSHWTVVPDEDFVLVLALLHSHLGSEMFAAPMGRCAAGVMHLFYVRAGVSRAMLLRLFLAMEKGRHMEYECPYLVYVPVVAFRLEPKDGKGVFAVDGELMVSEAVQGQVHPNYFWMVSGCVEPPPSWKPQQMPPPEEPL

For the molecule `COc1cc(Nc2ncc(-c3ccccc3)o2)cc(OC)c1`, the inhibition was 2.45% in experiment [1]; -0.24% in experiment [2]; -0.57% in [3]; 3.79% in [4]; 3.91% in [5]; 2.7% in experiment [6]. Besides, the inhibition in experiment [7] was found to be 4.19%; in experiment [8], 4.63%; in experiment [9], 7.8%; in experiment [10], 12.6%; in experiment [11] it was 10.9%; in [12] it was 1.83%. In addition, the inhibition in experiment [13] came out at 4.11%; in experiment [14], 5.36%; in experiment [15], 5.95%; in experiment [16] it was 3.13%; in experiment [17], 1.56%; in [18], 3.14%. The inhibition in experiment [19] was 5.01%; in experiment [20] it was 10.4%.

The values are drawn from ChEMBL document CHEMBL1961873, “Compounds: GSK PKIS; Assays: Nanosyn kinase panel” (2012).
